Results with a measured potency or affinity are listed apart. The source made the active and inactive calls. The rule behind the calls is not given here.
The compounds below were run against CAAX prenyl protease 2 (Homo sapiens) (UniProt Q9Y256) (assay: human Rce1 protease inhibitors, dose response, biochemical, yeast membranes, quenched-peptide fluorescence, cherry-pick (AID 588849)). Conditions: yeast membrane fractions expressing human Rce1, quenched-peptide fluorescence, 4 h; series mostly up to 10 µM; activity change, negative = inhibition: at the top concentration.
Sequence of CAAX prenyl protease 2 (Homo sapiens) (Q9Y256 whole entry, looked up): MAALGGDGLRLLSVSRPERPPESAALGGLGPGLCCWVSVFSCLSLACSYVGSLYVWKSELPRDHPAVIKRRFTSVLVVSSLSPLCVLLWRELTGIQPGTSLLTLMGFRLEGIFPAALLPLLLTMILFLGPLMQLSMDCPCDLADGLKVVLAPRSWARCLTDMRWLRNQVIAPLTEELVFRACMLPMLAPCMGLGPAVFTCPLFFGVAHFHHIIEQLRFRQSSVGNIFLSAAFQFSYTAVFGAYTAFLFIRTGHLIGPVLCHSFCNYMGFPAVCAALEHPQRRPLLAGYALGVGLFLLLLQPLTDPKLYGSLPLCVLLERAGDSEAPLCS

Activity change, negative = inhibition, inactive:
c1ccc(CNc2nc(N3CCN(Cc4ccccc4)CC3)nc3ccccc23)cc1 26.3% [at 3.5 µM], COc1cccc(-c2csc(N3CCN(C(=O)NC45CC6CC(CC(C6)C4)C5)CC3)n2)c1 -19.7%, Cc1ccc(-c2nc(SCC(=O)N(C)C3CCS(=O)(=O)C3)[nH]c2-c2ccc(C)cc2)cc1 (stereo not drawn) -23.7%, CCN(Cc1ccccc1)S(=O)(=O)c1ccc(C(=O)N(CCCN(C)C)c2nc3cc(C)cc(C)c3s2)cc1 -14.8%, Nc1c(C(=O)NCc2ccccc2)sc2nc(N3CCOCC3)c3c(c12)CCCC3 50.9%, O=S(=O)(c1ccccc1)c1cnn2c(C(F)(F)F)cc(-c3ccc(F)cc3)nc12 -1.03%, O=C(O)CCCC[C@@H]1SC[C@@H]2NC(=O)N[C@@H]21 26.2%, CCCCOc1ccc(-c2cc(C(F)(F)F)c(C#N)c(SCC(=O)O)n2)cc1 10.3%, CC(Cc1cccs1)NC(=O)Nc1ccc([N+](=O)[O-])cc1 (stereo not drawn) -3.92%, CCNC(=S)NNC(=O)CCn1cc(C)cn1 -13.4%, CCOC(=O)c1c(C2COc3ccccc3O2)csc1NC(=O)c1ccccc1 (stereo not drawn) -4.75%, Oc1c(N=NC(=S)Nc2ccccc2F)c2ccccc2n1Cc1ccccc1F -11.4%, COc1ccc(C(CNC(=O)COc2cc(C)c(Cl)c(C)c2)N2CCCCC2)cc1 (stereo not drawn) -12.7%, CCCCNC(=O)C(CC)Sc1nc2sc(C(=O)OC)c(C)c2c(=O)n1N (stereo not drawn) -16.2%, CCN1CCN(CC(O)COc2ccc3c(C)cc(=O)oc3c2)CC1 (stereo not drawn) 0.145%, CC1(c2nnc(-c3cccc(Cl)c3)o2)CC(c2cccc(F)c2)=NO1 (stereo not drawn) 4.59%, CCn1cc(/C=C(\NC(=O)c2ccccc2F)C(=O)N2CCCC2)c2ccccc21 -16.6%, CCOC(=O)C[C@H]1c2ccccc2S(=O)(=O)N1Cc1cc(OC)c(OC)c(OC)c1 -1.29%, O=C(c1cnc2n(c1=O)CCS2)N1CCN(C(c2ccccc2)c2ccc(Cl)cc2)CC1 (stereo not drawn) 18.3%, COC(C[C@@H](O)C[C@H](O)[C@H](C)OCc1ccccc1)OC 12.2%, N=c1c(C(=O)NCc2ccc(F)cc2)cc2c(=O)n3ccccc3nc2n1Cc1cccnc1 43.3%, CCCCCCCCCC[N+](C)(C)CC/C=C1/c2ccccc2Sc2ccc(Cl)cc21 -7.78% [at 3.5 µM], COc1ccc(C(C(=O)NC2CCCCC2)N(C(=O)c2snc(C(N)=O)c2N)c2ccc(OC)cc2OC)cc1 (stereo not drawn) 4.83%
